According to PubChem BioAssay (Tox21):
“And” between values parts separate entries of the source, which are not always exact repeats. Identical values can stand only once. Records with an inconclusive call do not appear. Entries that show only a call come without a potency. The source made the active and inactive calls. The call rests on the fitted dose curve.

Each molecule was assayed against Thyrotropin receptor (Homo sapiens) (UniProt P16473) (assay: qHTS assay to identify small molecule agonists of the thyroid stimulating hormone receptor (TSHR) signaling pathway (AID 1224843; further: nearly all actives have a fitted effect of over 45% in size)). Settings: TSHR-HEK293 cells, cAMP HTRF, agonist mode, 30 min; series mostly up to 92.4 µM.
Source text: National Center for Advancing Translational Sciences [NCATS]
NIH Chemical Genomics Center [NCGC]
U.S. Environmental Protection Agency [EPA]
National Institutes of Environmental Health Sciences [NIEHS]
National Toxicology Program [NTP]
U.S. Food and Drug Administration [FDA]
TSHR is the receptor for thyrotropin (thyroid stimulating hormone or TSH), a member of the glycoprotein hormone family. TSH is released by the anterior pituitary gland and is the main regulator of thyroid gland growth and development. Upon binding circulating thyrotropin, a G-protein signal cascade activates adenylyl cyclase and […] cAMP concentration is increased. cAMP is a key second messenger involved extensively in cellular signal transduction pathways associated with the majority of G-protein coupled receptors (GPCRs). The activation of these GPCRs by neurotransmitters, lipids, nucleotides, peptides and hormones results in the activation or the inhibition of plasma membrane-bound adenylate cyclase through heterotrimeric G-proteins. A cell-based TSHR assay was used to screen the Tox21 10K library for compounds that can modulate TSHR in agonist mode.
Tox21 Assay Protocol Summary:
TSHR-Hek293 cells were dispensed at 800 cells/4uL/well in 1536-well white plates using a Multidrop dispenser. […] The plates were incubated at room temperature for 30 min. 2.5 ul/well of cAMP-d2 and 2.5ul/well of anti-cAMP-cryptate was added respectively into the assay plates using a Flying Reagent Dispenser. After 1 hr incubation at room temperature, the fluorescence intensity in the plates was measured using an Envision plate reader. Each test compound was measured at 15 concentrations and in triplicates.
Potency means the concentration at half of the fitted maximal effect.

Chain of Thyrotropin receptor (Homo sapiens) (P16473 whole entry, looked up): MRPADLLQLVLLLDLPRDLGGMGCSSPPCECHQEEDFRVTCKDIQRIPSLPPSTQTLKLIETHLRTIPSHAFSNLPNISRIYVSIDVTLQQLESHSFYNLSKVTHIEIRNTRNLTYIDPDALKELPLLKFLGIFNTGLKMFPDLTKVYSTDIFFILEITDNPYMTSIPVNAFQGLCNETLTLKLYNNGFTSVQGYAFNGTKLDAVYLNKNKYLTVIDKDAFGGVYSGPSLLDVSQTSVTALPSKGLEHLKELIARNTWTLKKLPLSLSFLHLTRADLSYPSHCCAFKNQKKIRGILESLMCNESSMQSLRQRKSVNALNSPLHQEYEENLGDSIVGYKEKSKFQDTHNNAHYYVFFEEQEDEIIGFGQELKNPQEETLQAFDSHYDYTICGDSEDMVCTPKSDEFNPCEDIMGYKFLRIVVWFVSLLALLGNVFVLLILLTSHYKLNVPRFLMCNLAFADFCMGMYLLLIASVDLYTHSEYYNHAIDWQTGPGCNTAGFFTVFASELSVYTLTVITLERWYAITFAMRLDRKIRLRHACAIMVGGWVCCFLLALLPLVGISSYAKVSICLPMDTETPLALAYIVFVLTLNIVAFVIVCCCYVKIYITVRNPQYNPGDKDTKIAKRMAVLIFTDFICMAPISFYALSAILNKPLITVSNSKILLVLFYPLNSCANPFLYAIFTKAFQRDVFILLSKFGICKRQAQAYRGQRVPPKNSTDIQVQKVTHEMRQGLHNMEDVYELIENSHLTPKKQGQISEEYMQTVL

Structure (SMILES)	Potency
C#C[C@]1(O)CC[C@H]2[C@@H]3CCC4=CC(=O)CC[C@@H]4[C@H]3CC[C@@]21CC	inactive
C=CCOC(=O)CC(C)C	inactive
NC(=O)c1ccc([N+](=O)[O-])cc1Cl	inactive
CCCCCCCCOc1ccc(C(=O)c2ccccc2)c(O)c1	inactive
O=C(O)CN(CC(=O)O)CC(=O)O	inactive
N[C@@H](Cc1c[nH]c2ccc(O)cc12)C(=O)O	inactive
NC(=O)N/N=C/c1ccc([N+](=O)[O-])o1	inactive
CCCCOC(=O)CCCCCCCCC(=O)OCCCC	inactive
CC1(C)O[C@@H]2[C@@H](CO[C@@]3(COS(N)(=O)=O)OC(C)(C)O[C@@H]23)O1	inactive
C/C=C/c1ccc(O)c(OC)c1	inactive
CCCCCCCCCCCCCC(=O)OC(C)C	inactive
C=C(C)C(N)=O	inactive
COc1ccc(O)cc1	inactive
CC(=O)c1ccc(S(=O)(=O)NC(=O)NC2CCCCC2)cc1	inactive
CCCCCCCC(=O)OCC(O)CO (stereo not given)	inactive
CC(=O)CCC(C)C	inactive
CN(C)Cc1cc(CN(C)C)c(O)c(CN(C)C)c1	inactive
CO[C@H]1C=CO[C@@]2(C)Oc3c(C)c(O)c4c(O)c(c(/C=N/N5CCN(C)CC5)c(O)c4c3C2=O)NC(=O)/C(C)=C\C=C[C@H](C)[C@H](O)[C@@H](C)[C@@H](O)[C@@H](C)[C@H](OC(C)=O)[C@@H]1C	inactive
CCOCCO	inactive
CCN(CC)CCOC(=O)c1ccc(N)cc1	inactive

Structure (SMILES)	Potency
COc1cc(C=O)ccc1O	inactive
C=C(C)OC(C)=O	inactive
CN/C(=C\[N+](=O)[O-])NCCSCc1ccc(CN(C)C)o1	inactive
CC(C)(C)NCC(O)c1ccc(O)c(CO)c1 (stereo not given)	60.7 nM (active) and 37.6 nM (active)
CCCCCCCCCCCCCCCCCC(=O)OCC(O)CO (stereo not given)	inactive
COC1=CC(=O)C[C@@H](C)[C@]12Oc1c(Cl)c(OC)cc(OC)c1C2=O	9.6 µM (active) and 17.2 µM (active)
COc1cc(O)c(C(=O)c2ccccc2)cc1S(=O)(=O)O	inactive
COC(=O)C1CCC(C(=O)OC)CC1 (stereo not given)	inactive
CCCCNC(=O)NS(=O)(=O)c1ccc(N)cc1	inactive
COc1ccc(C(=O)c2ccccc2)c(O)c1	inactive
C#C[C@]1(O)CC[C@H]2[C@@H]3CCc4cc(O)ccc4[C@H]3CC[C@@]21C	13.6 µM (active) and 21.7 µM (active) and 8.41 µM (active)
Cn1cnc2c1c(=O)[nH]c(=O)n2C	inactive
CC(=O)OC/C=C(C)/C=C/C=C(C)/C=C/C1=C(C)CCCC1(C)C	inactive
CC(C)=CCC/C(C)=C/CO	inactive
O=[N+]([O-])c1ccc(O)cc1	inactive
Nc1ccc(N=Nc2ccccc2)c(N)n1	inactive
c1ccc2[nH]c(-c3cscn3)nc2c1	inactive
O=C(O)CCCCC1CCSS1 (stereo not given)	inactive
CC(=O)Oc1ccccc1C(=O)O	inactive
COc1ccccc1O	inactive
